Our source for the outcome and AC50 values is PubChem BioAssay (EPA / NIEHS).

Active and inactive are the calls of the source. How the source made its calls: active means hit-call score of the fitted dose curve at least 0.9, where 1 is the maximum; inactive means score below 0.9.

What all share (conditions): mRNA level, 48 h; actives raise or lower the signal
Read-out in assay [1]: Apoptosis regulator Bcl-2 (Homo sapiens) (UniProt P10415)
Kind of assay: LTEA_HepaRG_BCL2: Life Technologies and Expression Analysis (LTEA) Assay for Bcl-2 gene using HepaRG (AID 2283475). An outline of the steps: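 Differentiated human HepaRG cells in serum-free induction medium exposed 48 h, in duplicate, to 8-point half-log series from 100 uM in 0.5% DMSO. BCL2 mRNA by qRT-PCR (TaqMan/Fluidigm), normalized to ACTB, GAPDH, POLR2A; bidirectional fit against DMSO.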

Read-out in assay [2]: Bcl-2 (BID) gene, BID (gene 637)
Kind of assay: LTEA_HepaRG_BID: Life Technologies and Expression Analysis (LTEA) Assay for Bcl-2 (BID) gene using HepaRG (AID 2283476). The gist of the method: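 Gene expression by qRT-PCR in HepaRG cells after 48 h exposure, duplicate wells, eight half-log concentrations topping at 100 uM in 0.5% DMSO. Normalized to ACTB, GAPDH, POLR2A; bidirectional fitting relative to DMSO.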

Read-out in a further assay: Caspase-3 (Homo sapiens) (UniProt P42574)
Kind of assay: LTEA_HepaRG_CASP3: Life Technologies and Expression Analysis (LTEA) Assay for cysteine-aspartic acid protease (CASP3) using HepaRG (AID 2283477). An outline of the steps: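 Differentiated HepaRG cells, plated 48 h, were treated in duplicate in serum-free induction medium for 48 h with eight half-log concentrations up to 100 uM in 0.5% DMSO. CASP3 mRNA measured by qRT-PCR, normalized to ACTB, GAPDH, POLR2A.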

Read-out in assay [3]: Cytochrome P450 (CYP1A2), CYP1A2 (gene 1544)
Kind of assay: LTEA_HepaRG_CYP1A2: Life Technologies and Expression Analysis (LTEA) Assay for Cytochrome P450 (CYP1A2) using HepaRG (AID 2283479). The gist of the method: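 Differentiated human HepaRG cells in serum-free induction medium exposed 48 hours in duplicate to 8 half-log concentrations from 100 uM, 0.5% DMSO. CYP1A2 mRNA quantified by qRT-PCR, normalized to ACTB, GAPDH and POLR2A; bidirectional fitting versus DMSO.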

Read-out in assay [4]: Cytochrome P450 (CYP2B6), CYP2B6 (gene 1555)
Kind of assay: LTEA_HepaRG_CYP2B6: Life Technologies and Expression Analysis (LTEA) Assay for Cytochrome P450 (CYP2B6) using HepaRG (AID 2283481). An outline of the steps:
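Differentiated human HepaRG cells in serum-free induction medium, dosed in duplicate for 48 h over 8 half-log concentrations topping at 100 uM (0.5% DMSO). CYP2B6 mRNA measured by TaqMan qRT-PCR, normalized to ACTB, GAPDH, POLR2A; bidirectional fit versus DMSO.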

Read-out in assay [5]: Cytochrome P450 2C19 (Homo sapiens) (UniProt P33261)
Kind of assay: LTEA_HepaRG_CYP2C19: Life Technologies and Expression Analysis (LTEA) Assay for CYP2C19 using HepaRG (AID 2283482). An outline of the steps: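 Differentiated HepaRG cells in serum-free induction medium exposed 48 h in duplicate, 8 concentrations from 100 uM by half-log steps in 0.5% DMSO. CYP2C19 mRNA measured by TaqMan qRT-PCR, normalized to ACTB, GAPDH, POLR2A. Bidirectional fit versus DMSO.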

Read-out in another assay: CYP2C8 (gene 1558)
Kind of assay: LTEA_HepaRG_CYP2C8: Life Technologies and Expression Analysis (LTEA) Assay for CYP2C8 using HepaRG (AID 2283483). An outline of the steps: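 CYP2C8 mRNA induction or loss, by qRT-PCR normalized to ACTB/GAPDH/POLR2A, is read in HepaRG cells after 48 h treatment. Concentrations run from 100 uM down in half-log dilutions, with 0.5% DMSO as vehicle and baseline.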

Read-out in the next assay: CYP2C9 (gene 1559)
Kind of assay: LTEA_HepaRG_CYP2C9: Life Technologies and Expression Analysis (LTEA) Assay for CYP2C9 using HepaRG (AID 2283484). An outline of the steps:
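Cells plated 48 h, switched to serum-free induction medium, then treated in duplicate for 48 h at eight concentrations (max 100 uM, 0.5% DMSO). RNA then analysed by qRT-PCR for CYP2C9; curves fitted in both directions relative to DMSO.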

Read-out in a further assay: CYP4A11 (gene 1579)
Kind of assay: LTEA_HepaRG_CYP4A11: Life Technologies and Expression Analysis (LTEA) Assay for CYP4A11 using HepaRG (AID 2283486). An outline of the steps:
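Differentiated HepaRG cells, 48 h after plating, exposed in duplicate for 48 h to 8 half-log concentrations up to 100 uM in 0.5% DMSO in serum-free induction medium. CYP4A11 mRNA measured by TaqMan qRT-PCR, normalized to ACTB, GAPDH and POLR2A.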

Read-out in assay [6]: Cytochrome P450 3A4 (Homo sapiens) (UniProt P08684)
Kind of assay: LTEA_HepaRG_CYP3A4: Life Technologies and Expression Analysis (LTEA) Assay for CYP3A4 using HepaRG (AID 2283487). The gist of the method:
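Differentiated HepaRG cells, plated 48 h, then dosed 48 h in serum-free induction medium with 0.5% DMSO, 8 half-log concentrations up to 100 uM, duplicate. CYP3A4 mRNA by qRT-PCR, normalized to ACTB/GAPDH/POLR2A; bidirectional fit versus DMSO.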

Read-out in assay [7]: DNA damage-inducible transcript 3 (DDIT3), DDIT3 (gene 1649)
Kind of assay: LTEA_HepaRG_DDIT3: Life Technologies and Expression Analysis (LTEA) Assay for DNA damage-inducible transcript 3 (DDIT3) using HepaRG (AID 2283488). The gist of the method: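 HepaRG cells, 48 h after plating, exposed 48 h in serum-free induction medium to 8 half-log concentrations up to 100 uM in 0.5% DMSO, in duplicate. DDIT3 mRNA measured by TaqMan qRT-PCR, normalized to ACTB, GAPDH and POLR2A. Fitted bidirectionally against DMSO.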

Read-out in assay [8]: Pro-epidermal growth factor (Homo sapiens) (UniProt P01133)
Kind of assay: LTEA_HepaRG_EGF: Life Technologies and Expression Analysis (LTEA) Assay for Epidermal growth factor (EGF) using HepaRG (AID 2283489). The gist of the method:
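HepaRG cells (~100,000/well, 48 h pre-culture) exposed in duplicate for 48 h in serum-free induction medium to 8 half-log concentrations up to 100 uM in 0.5% DMSO. EGF mRNA by qRT-PCR, normalized to ACTB/GAPDH/POLR2A; bidirectional fit versus DMSO.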

Read-out in assay [9]: Early growth response protein 1 (EGR1) transcription factor, EGR1 (gene 1958)
Kind of assay: LTEA_HepaRG_EGR1: Life Technologies and Expression Analysis (LTEA) Assay for Early growth response protein 1 (EGR1) transcription factor using HepaRG (AID 2283490). An outline of the steps:
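Read-out is EGR1 mRNA level by qRT-PCR, normalized to three housekeeping genes and analysed for gain or loss of signal against 0.5% DMSO. Source cells: human HepaRG, treated 48 h at up to 100 uM in half-log dilutions.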

Read-out in assay [10]: Ezrin (EZR), EZR (gene 7430)
Kind of assay: LTEA_HepaRG_EZR: Life Technologies and Expression Analysis (LTEA) Assay for Ezrin (EZR) using HepaRG (AID 2283491). An outline of the steps: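 EZR transcript levels came from Fluidigm qRT-PCR and were normalized to three housekeeping genes after 48 h chemical exposure of HepaRG cells. Dosing used an 8-point half-log series with a 100 uM top concentration in 0.5% DMSO, tested in duplicate; both directions were fitted versus vehicle.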

Read-out in another assay: CYP3A5 (gene 1577)
Kind of assay: LTEA_HepaRG_CYP3A5: Life Technologies and Expression Analysis (LTEA) Assay for CYP3A5 using HepaRG (AID 2283493). An outline of the steps:
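HepaRG cells, plated 48 h then in serum-free induction medium, dosed in duplicate for 48 h with eight half-log concentrations up to 100 uM in 0.5% DMSO. Gene mRNA by Fluidigm TaqMan qRT-PCR, normalized to ACTB, GAPDH, POLR2A.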

Read-out in assay [11]: Fatty Acid-Binding Protein 1 (FABP1), FABP1 (gene 2168)
Kind of assay: LTEA_HepaRG_FABP1: Life Technologies and Expression Analysis (LTEA) Assay for Fatty Acid-Binding Protein 1 (FABP1) using HepaRG (AID 2283494). The gist of the method: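 HepaRG, 48 h post-plating switched to serum-free induction medium, then dosed 48 h (duplicate, 8 pts, ≤100 uM, 0.5% DMSO). RNA → Fluidigm TaqMan qRT-PCR, FABP1 normed to ACTB/GAPDH/POLR2A. Bidirectional curve fit vs DMSO.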

Read-out in assay [12]: cysteine-aspartic acid protease (CASP8), CASP8 (gene 841)
Kind of assay: LTEA_HepaRG_CASP8: Life Technologies and Expression Analysis (LTEA) Assay for cysteine-aspartic acid protease (CASP8) using HepaRG (AID 2283480). An outline of the steps:
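HepaRG, 48 h exposure, duplicate wells; 8 conc, half-log from 100 uM, 0.5% DMSO. Serum-free induction medium. CASP8 mRNA by TaqMan qRT-PCR, norm. ACTB/GAPDH/POLR2A; gain/loss fitted vs DMSO.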

Read-out in a further assay: CYP2E1 (gene 1571)
Kind of assay: LTEA_HepaRG_CYP2E1: Life Technologies and Expression Analysis (LTEA) Assay for CYP2E1 using HepaRG (AID 2283485). An outline of the steps: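 HepaRG cells, plated 48 h, then exposed 48 h in serum-free induction medium to eight half-log concentrations from 100 uM in 0.5% DMSO, duplicate. CYP2E1 mRNA by qRT-PCR, normalized to ACTB/GAPDH/POLR2A; bidirectional fit versus DMSO.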

Read-out in assay [13]: Cytochrome P450 3A7 (Homo sapiens) (UniProt P24462)
Kind of assay: LTEA_HepaRG_CYP3A7: Life Technologies and Expression Analysis (LTEA) Assay for CYP3A7 using HepaRG (AID 2283492). An outline of the steps:
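Differentiated HepaRG cells in serum-free induction medium exposed 48 h in duplicate to 8-point half-log series from 100 uM top in 0.5% DMSO. CYP3A7 mRNA by qRT-PCR, normalized to ACTB/GAPDH/POLR2A, bidirectional fit versus DMSO.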

Chain of Caspase-3 (Homo sapiens) (P42574 whole entry, looked up): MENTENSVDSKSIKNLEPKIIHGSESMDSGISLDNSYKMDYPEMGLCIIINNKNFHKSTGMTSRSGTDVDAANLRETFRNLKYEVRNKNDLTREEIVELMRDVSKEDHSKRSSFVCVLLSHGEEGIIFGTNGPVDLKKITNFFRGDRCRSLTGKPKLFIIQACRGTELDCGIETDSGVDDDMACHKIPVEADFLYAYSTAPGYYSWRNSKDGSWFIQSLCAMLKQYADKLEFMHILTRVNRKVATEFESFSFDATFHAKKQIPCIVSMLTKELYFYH
Chain of Apoptosis regulator Bcl-2 (Homo sapiens) (P10415 whole entry, looked up): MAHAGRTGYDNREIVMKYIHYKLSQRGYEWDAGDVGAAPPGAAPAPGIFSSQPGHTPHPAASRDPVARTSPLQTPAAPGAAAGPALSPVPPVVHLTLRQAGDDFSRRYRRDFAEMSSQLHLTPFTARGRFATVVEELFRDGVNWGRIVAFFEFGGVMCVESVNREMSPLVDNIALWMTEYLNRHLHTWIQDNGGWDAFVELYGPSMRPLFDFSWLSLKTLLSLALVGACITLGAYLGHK
Chain of Cytochrome P450 2C19 (Homo sapiens) (P33261 whole entry, looked up): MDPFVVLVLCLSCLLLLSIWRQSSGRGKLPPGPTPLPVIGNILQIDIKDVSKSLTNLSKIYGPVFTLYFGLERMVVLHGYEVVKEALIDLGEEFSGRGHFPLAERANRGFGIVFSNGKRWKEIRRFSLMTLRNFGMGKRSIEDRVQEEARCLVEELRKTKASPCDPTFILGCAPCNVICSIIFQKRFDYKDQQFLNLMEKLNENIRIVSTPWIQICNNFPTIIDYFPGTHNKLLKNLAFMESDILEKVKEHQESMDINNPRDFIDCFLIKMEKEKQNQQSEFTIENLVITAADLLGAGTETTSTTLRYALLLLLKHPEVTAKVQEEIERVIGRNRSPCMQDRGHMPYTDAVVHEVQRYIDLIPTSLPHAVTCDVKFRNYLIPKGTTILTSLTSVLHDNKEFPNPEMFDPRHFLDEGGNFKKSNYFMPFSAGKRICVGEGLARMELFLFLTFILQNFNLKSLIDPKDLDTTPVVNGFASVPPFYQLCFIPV
Chain of Cytochrome P450 3A4 (Homo sapiens) (P08684 whole entry, looked up): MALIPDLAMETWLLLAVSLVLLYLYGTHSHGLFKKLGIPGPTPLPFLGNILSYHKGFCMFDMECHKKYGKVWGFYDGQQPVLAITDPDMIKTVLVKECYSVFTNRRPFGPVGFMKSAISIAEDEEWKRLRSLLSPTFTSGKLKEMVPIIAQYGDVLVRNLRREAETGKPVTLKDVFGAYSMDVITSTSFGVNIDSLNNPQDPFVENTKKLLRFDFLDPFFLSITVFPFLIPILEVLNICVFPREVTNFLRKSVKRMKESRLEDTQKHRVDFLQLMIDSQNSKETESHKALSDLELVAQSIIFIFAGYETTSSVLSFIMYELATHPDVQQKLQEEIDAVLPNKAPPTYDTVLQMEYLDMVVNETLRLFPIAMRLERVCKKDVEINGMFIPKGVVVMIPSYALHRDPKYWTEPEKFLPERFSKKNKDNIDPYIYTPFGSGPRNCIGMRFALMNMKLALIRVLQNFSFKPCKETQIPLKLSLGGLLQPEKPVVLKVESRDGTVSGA
Chain of Cytochrome P450 3A7 (Homo sapiens) (P24462 whole entry, looked up): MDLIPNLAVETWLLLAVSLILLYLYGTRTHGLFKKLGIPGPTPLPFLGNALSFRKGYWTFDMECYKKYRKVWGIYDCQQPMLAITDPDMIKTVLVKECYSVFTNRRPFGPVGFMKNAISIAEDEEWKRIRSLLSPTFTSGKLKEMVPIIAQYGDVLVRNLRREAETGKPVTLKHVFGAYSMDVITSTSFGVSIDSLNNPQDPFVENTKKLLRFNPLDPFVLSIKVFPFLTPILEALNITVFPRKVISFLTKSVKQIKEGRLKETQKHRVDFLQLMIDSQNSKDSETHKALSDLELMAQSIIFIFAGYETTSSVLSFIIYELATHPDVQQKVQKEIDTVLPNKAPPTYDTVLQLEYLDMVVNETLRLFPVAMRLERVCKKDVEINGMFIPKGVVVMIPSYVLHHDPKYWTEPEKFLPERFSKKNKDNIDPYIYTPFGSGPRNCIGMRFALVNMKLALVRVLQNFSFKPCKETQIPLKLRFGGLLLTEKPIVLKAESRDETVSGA

By AC50 is commonly meant the concentration giving half of the maximal activity seen. As for `Clc1cc(Cl)c2c(c1)N=C1CCCCCN1C2`, the compound was called inactive (in assay [1]; in [2]; with Caspase-3 (Homo sapiens); in assay [5]; with CYP2C9 (gene 1559); with CYP4A11 (gene 1579)). Moreover, the compound was called inactive (in assay [7]; in [8]; in assay [9]; in [10]; in the assay with CYP3A5 (gene 1577); in [11]). Besides, the AC50 was 2.21 µM (active) in [3], 6.27 µM (active) in assay [4], 6.18 µM (active) in the assay with CYP2C8 (gene 1558) and 11.1 µM (active) in assay [6].

As to `c1ccc2ccccc2c1`, the call (in [1]; in [2]; in the assay with Caspase-3 (Homo sapiens); in assay [3]; in assay [12]; in assay [5]) was inactive. Moreover, the compound was called inactive (in the assay with CYP2C8 (gene 1558); in the assay with CYP2C9 (gene 1559); with CYP2E1 (gene 1571); with CYP4A11 (gene 1579); in assay [7]; in assay [8]). The outcome (in assay [9]; in assay [10]; in assay [13]; in the assay with CYP3A5 (gene 1577); in [11]) was inactive. Further, in [4], the AC50 was 12.1 µM (active).

In the case of `O=C(O)Cc1cc(I)c(Oc2ccc(O)c(I)c2)c(I)c1`, the AC50 in [1] is 84 µM (active); in [3] it was 2.37 µM (active); in assay [4] it was 93.8 µM (active); in assay [5], 93.1 µM (active); with CYP2C9 (gene 1559) it was 79.5 µM (active); with CYP2E1 (gene 1571), 70.6 µM (active). In addition, the AC50 in the assay with CYP4A11 (gene 1579) was 74 µM (active); in [6], 41.6 µM (active); in assay [7], 78.9 µM (active); with CYP3A5 (gene 1577) it was 0.0881 µM (active); in assay [11], 89.8 µM (active). For the same compound, the outcome (in assay [2]; with Caspase-3 (Homo sapiens); in the assay with CYP2C8 (gene 1558); in assay [8]; in assay [9]; in [10]) was inactive.
